In the supplement of paper PMC11732987, “Enantioselective OTUD7B fragment discovery through chemoproteomics screening and high-throughput optimisation” (Communications Chemistry, 2025):

Legend:
Assay in all cases: log2 ratio of Biotin-Ahx-Ub-VS probe labelling (fragment/DMSO); higher = less target engagement (more negative = stronger competition), active = hit call of the paper (q ≤ 0.05, log2 ratio ≤ -1)
Conditions in all cases: compound concentration: 200 uM; treatment time: 3 h
USP42 = molecular target: T1, USP42 (UniProt Q9H9J4)
T1 sequence (whole entry): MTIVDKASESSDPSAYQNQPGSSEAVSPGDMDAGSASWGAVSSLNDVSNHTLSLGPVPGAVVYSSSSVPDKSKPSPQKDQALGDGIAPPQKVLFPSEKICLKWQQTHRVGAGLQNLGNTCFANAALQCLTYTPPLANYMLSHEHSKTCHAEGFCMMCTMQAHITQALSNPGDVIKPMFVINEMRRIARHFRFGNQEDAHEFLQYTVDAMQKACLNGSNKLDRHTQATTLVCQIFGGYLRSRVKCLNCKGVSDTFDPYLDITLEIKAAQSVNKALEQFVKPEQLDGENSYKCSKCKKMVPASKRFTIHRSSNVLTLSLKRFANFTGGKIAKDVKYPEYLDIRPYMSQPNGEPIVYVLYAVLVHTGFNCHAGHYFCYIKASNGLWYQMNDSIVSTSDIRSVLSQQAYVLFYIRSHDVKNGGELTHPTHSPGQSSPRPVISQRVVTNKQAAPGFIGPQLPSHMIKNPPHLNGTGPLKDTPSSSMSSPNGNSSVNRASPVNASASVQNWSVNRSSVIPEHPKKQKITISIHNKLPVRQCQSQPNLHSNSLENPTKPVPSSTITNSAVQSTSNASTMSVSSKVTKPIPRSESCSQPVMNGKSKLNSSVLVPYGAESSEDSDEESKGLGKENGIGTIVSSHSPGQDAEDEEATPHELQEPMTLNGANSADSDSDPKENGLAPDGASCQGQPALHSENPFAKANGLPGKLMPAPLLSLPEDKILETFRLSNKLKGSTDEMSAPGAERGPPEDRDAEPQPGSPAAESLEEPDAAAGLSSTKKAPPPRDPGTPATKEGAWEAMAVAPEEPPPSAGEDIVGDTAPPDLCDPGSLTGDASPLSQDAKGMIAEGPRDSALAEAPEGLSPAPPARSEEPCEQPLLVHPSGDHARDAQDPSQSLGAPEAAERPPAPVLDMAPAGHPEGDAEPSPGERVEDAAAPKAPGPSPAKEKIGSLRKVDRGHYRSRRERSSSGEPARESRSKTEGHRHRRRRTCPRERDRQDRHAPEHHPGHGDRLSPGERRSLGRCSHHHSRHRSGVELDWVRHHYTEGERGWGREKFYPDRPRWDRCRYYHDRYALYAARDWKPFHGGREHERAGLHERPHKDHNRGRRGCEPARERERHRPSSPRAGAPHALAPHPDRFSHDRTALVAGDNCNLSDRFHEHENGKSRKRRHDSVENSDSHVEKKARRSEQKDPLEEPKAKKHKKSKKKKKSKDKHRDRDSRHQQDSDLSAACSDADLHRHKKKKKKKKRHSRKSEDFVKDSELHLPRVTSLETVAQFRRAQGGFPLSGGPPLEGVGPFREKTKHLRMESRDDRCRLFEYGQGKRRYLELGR
Method in brief: (§1)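 The table lists average log2 ratios of fragment over vehicle, from an unpaired t-test on global-median-normalised Spectronaut label-free quantities. Proteins with ≥2 unique peptides were used. Samples were HEK293T lysate (495 µg) treated in triplicate with fragment at 200 µM or vehicle for 3 h, then with Biotin-Ahx-Ub-VS (0.5 µM final) for 1 h, with labelled DUBs NeutrAvidin-enriched and run by diaPASEF LC-MS/MS.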

USP46 = USP46 (UniProt P62068)
USP46, sequence (P62068 whole entry): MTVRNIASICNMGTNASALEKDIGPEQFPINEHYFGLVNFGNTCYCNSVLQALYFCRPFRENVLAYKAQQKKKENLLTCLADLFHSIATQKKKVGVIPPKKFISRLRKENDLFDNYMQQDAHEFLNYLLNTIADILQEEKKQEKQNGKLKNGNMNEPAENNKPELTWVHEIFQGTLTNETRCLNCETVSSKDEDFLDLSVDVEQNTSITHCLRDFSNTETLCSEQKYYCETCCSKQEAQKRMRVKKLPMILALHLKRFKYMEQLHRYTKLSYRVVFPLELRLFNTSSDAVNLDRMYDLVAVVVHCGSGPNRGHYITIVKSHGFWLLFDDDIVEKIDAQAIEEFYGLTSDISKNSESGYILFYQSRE
Method in brief: as §1

USP47 = molecular target: T2, USP47 (UniProt Q96K76)
T2 sequence (whole entry): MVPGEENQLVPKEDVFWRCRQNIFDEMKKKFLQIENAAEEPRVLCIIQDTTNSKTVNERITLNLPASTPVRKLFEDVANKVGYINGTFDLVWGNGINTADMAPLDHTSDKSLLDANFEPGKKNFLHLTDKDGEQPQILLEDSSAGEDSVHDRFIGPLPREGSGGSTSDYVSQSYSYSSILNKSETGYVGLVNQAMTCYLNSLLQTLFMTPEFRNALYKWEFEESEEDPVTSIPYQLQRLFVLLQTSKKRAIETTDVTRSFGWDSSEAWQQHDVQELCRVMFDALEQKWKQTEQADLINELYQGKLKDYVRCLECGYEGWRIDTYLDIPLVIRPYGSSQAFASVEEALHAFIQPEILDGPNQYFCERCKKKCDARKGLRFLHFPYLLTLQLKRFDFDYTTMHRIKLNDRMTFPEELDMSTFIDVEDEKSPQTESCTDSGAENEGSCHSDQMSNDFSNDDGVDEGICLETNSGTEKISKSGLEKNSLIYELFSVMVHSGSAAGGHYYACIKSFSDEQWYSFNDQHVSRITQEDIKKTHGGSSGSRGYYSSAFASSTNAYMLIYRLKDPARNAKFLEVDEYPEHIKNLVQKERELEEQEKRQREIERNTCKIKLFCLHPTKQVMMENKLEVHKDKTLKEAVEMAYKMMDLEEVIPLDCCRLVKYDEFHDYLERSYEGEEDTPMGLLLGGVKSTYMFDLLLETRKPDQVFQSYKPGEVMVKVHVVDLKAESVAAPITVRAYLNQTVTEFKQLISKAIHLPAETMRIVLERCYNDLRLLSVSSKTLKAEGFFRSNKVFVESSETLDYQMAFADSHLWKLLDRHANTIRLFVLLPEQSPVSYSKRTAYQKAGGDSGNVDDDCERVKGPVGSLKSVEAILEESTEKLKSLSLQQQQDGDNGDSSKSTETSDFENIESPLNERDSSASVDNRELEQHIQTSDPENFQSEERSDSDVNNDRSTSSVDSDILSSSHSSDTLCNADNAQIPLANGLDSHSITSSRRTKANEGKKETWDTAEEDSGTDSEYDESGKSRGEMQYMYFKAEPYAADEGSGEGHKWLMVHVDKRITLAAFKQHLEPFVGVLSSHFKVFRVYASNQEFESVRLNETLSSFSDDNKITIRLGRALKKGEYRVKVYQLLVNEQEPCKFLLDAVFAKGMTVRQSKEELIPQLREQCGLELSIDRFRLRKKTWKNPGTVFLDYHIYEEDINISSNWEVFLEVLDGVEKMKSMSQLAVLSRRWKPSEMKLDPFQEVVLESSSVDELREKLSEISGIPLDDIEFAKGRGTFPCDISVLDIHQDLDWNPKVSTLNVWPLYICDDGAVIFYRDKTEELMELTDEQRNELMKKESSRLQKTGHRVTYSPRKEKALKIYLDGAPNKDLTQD
Method in brief: as §1

USP48 = molecular target: T3, USP48 (UniProt Q86UV5)
T3 sequence (whole entry): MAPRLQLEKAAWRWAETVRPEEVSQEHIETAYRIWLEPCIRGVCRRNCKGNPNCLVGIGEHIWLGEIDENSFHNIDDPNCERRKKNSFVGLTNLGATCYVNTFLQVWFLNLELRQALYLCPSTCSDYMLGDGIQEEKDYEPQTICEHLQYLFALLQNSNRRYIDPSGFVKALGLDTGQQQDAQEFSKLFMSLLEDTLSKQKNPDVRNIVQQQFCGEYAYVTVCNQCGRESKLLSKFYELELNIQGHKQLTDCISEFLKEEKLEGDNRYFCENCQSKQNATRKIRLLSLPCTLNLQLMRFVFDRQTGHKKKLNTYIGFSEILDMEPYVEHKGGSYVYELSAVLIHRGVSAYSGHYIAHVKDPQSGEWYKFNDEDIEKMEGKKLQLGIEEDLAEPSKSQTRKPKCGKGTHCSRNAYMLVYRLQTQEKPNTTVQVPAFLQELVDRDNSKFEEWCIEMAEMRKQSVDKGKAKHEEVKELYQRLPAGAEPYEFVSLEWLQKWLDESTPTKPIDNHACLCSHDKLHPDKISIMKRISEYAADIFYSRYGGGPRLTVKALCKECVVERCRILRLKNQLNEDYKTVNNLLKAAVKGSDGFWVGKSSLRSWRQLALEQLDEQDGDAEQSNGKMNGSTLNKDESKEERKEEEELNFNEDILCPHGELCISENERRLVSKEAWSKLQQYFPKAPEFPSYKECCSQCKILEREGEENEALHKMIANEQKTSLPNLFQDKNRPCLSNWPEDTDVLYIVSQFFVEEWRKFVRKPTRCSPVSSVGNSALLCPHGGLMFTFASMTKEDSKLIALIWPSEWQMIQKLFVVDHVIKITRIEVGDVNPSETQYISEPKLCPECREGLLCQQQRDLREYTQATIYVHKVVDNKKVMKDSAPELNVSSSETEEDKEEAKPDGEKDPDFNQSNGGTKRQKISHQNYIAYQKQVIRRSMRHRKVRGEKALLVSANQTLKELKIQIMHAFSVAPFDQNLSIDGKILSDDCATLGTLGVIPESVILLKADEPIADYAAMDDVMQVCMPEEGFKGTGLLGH
Method in brief: as §1

USP5 = molecular target: T4, USP5 (UniProt P45974)
T4 sequence (whole entry): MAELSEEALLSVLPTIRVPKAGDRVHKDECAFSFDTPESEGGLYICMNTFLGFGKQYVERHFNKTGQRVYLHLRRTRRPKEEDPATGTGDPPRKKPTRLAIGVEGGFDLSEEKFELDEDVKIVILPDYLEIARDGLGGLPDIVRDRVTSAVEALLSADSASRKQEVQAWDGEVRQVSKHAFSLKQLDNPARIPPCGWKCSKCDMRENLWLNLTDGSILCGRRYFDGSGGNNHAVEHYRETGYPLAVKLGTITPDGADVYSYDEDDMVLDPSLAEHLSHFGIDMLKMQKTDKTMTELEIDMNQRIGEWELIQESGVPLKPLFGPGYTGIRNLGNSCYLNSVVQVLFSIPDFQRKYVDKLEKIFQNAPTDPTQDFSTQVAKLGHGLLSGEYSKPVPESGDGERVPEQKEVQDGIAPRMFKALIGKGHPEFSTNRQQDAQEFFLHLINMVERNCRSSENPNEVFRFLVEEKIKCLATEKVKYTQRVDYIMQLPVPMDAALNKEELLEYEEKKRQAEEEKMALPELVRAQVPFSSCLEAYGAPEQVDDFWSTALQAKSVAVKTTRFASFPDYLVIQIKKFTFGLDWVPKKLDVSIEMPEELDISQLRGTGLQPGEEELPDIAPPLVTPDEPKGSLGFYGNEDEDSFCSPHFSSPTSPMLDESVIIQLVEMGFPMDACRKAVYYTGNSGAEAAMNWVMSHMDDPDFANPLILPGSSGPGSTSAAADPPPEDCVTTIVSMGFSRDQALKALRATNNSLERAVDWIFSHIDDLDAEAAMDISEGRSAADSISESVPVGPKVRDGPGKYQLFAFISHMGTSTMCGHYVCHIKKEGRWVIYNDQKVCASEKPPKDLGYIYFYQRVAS
Method in brief: as §1

USP54 = USP54 (UniProt Q70EL1)
Method in brief: as §1

USP7 = USP7 (UniProt Q93009)
USP7, sequence (Q93009 whole entry, looked up): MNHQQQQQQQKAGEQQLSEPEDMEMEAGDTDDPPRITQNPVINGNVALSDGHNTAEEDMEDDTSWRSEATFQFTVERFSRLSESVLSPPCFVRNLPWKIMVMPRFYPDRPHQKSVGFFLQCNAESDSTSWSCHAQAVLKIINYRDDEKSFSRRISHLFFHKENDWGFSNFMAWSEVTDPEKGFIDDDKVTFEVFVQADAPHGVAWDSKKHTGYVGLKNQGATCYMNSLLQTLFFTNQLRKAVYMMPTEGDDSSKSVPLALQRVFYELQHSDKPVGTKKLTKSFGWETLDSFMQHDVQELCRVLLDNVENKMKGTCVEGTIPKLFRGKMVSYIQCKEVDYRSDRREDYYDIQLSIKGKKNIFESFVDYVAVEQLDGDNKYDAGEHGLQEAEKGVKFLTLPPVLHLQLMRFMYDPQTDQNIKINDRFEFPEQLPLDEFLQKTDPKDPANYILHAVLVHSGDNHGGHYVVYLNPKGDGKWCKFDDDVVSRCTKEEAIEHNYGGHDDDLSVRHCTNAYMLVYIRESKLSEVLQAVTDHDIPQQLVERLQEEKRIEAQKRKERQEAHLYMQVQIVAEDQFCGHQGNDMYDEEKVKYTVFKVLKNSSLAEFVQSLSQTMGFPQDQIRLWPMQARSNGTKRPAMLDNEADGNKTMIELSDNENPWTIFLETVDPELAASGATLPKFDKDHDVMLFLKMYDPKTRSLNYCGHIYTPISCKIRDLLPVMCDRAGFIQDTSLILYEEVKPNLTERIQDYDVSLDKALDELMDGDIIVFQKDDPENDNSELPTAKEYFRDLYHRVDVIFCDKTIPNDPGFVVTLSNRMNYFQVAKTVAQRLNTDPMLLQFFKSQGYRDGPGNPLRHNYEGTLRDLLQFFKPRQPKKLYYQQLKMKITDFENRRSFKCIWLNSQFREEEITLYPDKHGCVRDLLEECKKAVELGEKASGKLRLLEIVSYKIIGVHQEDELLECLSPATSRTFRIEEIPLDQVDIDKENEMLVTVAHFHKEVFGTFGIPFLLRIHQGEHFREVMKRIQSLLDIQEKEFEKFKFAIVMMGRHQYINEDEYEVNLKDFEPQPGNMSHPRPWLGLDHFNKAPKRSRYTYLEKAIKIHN
Method in brief: as §1

USP8 = molecular target: T5, USP8 (UniProt P40818)
T5 sequence (whole entry): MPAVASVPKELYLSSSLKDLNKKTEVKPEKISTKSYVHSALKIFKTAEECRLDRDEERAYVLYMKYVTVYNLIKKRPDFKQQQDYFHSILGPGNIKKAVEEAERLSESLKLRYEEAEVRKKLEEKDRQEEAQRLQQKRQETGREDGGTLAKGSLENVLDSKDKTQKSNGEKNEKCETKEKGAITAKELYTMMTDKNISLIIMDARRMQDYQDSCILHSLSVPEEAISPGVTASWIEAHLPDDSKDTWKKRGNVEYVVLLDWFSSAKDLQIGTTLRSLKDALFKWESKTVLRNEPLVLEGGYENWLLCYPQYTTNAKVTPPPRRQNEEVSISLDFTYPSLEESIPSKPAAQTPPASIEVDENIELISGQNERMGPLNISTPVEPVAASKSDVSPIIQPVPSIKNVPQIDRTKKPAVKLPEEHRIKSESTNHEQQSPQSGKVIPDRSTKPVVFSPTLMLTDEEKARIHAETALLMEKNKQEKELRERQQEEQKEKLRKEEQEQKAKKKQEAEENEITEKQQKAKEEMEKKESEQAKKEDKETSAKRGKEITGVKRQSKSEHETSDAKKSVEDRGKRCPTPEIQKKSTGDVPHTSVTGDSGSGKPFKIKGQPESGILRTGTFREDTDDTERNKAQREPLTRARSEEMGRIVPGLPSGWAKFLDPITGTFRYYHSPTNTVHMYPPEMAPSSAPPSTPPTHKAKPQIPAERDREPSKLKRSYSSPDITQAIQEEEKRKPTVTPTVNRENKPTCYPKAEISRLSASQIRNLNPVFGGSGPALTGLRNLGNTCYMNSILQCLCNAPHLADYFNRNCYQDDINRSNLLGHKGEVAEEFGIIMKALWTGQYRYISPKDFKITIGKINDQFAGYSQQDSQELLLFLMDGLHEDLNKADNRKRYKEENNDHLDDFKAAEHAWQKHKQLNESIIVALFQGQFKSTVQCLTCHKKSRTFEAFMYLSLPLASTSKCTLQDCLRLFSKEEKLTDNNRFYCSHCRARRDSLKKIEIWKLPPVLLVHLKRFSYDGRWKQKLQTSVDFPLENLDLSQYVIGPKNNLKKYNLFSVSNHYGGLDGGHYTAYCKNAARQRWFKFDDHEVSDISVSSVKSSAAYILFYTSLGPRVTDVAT
Method in brief: as §1

USP9X = USP9X (UniProt Q93008)
USP9X, sequence (Q93008 whole entry): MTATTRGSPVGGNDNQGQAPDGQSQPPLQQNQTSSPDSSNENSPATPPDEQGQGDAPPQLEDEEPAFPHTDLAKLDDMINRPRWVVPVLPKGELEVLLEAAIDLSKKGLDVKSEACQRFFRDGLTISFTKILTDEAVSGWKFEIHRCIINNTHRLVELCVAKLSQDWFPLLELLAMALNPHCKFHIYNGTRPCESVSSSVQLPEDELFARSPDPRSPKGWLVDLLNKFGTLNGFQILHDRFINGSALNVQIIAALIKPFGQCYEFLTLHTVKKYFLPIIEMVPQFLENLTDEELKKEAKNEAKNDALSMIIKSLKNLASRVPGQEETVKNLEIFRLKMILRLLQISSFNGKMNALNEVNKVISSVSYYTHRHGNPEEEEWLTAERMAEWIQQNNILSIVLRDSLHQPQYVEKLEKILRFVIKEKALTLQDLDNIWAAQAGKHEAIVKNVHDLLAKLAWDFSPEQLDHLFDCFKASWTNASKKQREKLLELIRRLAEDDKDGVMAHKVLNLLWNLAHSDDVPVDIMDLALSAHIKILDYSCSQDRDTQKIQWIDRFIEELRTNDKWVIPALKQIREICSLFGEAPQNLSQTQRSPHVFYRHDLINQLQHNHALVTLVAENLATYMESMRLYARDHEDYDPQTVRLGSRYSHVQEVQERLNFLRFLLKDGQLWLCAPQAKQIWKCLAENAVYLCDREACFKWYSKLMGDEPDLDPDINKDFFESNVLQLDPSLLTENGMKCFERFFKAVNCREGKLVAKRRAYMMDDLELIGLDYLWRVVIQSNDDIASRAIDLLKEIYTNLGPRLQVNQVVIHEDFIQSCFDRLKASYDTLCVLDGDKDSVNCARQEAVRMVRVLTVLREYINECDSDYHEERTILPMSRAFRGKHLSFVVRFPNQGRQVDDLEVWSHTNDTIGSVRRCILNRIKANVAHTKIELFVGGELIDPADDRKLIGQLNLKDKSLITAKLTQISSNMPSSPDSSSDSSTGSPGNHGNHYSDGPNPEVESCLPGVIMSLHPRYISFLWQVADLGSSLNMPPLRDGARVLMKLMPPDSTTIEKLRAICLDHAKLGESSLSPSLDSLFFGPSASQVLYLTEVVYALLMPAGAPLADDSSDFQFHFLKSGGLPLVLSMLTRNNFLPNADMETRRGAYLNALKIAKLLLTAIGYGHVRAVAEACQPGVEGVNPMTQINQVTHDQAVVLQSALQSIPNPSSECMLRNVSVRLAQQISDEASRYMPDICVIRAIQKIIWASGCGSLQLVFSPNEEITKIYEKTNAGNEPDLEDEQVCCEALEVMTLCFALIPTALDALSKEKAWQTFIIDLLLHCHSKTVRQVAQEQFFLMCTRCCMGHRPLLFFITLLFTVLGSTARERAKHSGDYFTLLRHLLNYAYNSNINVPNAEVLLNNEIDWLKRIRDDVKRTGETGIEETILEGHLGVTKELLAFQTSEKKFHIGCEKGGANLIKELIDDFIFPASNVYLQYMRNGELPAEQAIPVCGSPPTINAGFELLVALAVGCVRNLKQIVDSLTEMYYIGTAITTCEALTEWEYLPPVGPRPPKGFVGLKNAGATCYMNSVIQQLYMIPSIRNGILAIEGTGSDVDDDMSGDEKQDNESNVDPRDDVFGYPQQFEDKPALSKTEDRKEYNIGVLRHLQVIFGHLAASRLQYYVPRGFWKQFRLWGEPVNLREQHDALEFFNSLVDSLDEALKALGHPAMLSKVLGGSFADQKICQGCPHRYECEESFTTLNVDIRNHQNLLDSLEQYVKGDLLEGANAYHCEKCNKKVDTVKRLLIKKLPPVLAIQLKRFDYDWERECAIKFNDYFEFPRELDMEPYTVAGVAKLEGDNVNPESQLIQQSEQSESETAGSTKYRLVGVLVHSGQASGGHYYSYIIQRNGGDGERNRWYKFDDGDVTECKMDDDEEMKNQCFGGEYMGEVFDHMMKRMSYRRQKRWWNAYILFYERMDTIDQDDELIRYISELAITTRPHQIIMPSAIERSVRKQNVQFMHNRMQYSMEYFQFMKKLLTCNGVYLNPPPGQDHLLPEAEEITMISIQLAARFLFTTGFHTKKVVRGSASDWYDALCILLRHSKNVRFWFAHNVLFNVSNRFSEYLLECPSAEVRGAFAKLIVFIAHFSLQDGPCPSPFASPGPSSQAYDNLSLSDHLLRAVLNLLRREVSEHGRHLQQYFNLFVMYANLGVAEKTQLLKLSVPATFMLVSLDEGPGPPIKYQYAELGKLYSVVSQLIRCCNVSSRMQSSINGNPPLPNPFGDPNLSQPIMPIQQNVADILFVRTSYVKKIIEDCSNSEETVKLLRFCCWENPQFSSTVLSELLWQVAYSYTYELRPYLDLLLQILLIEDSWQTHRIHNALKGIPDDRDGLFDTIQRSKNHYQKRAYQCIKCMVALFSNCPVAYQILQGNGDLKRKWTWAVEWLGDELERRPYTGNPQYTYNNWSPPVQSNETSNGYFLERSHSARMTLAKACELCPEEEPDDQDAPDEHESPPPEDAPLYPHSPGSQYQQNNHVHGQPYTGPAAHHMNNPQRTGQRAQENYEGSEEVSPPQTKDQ
Method in brief: as §1

UniProt O00487 = molecular target: UniProt O00487
UniProt O00487, sequence (O00487 whole entry): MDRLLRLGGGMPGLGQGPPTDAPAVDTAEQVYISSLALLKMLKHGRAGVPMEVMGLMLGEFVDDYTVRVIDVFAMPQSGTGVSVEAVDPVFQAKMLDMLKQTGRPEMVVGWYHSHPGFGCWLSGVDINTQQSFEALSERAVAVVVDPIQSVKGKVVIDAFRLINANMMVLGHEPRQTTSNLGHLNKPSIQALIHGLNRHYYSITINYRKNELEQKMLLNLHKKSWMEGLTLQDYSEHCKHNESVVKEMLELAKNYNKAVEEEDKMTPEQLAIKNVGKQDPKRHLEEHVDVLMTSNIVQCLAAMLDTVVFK
Method in brief: as §1

Measured: log2 ratio of Biotin-Ahx-Ub-VS probe labelling

CNC(=O)C1(NC(=O)CCl)CCCCC1
inactive: USP42 -0.202 | USP46 0.0346 | USP47 0.28 | USP48 -0.00183 | USP5 0.148 | USP54 0.521 | USP7 -0.0838 | USP8 -0.173 | USP9X -0.228 | UniProt O00487 0.0455
